AC50 and activity, negative = inhibition data for 102 compounds are collected here from PubChem BioAssay AID1851 (National Center for Advancing Translational Sciences (NCATS), 2009).

For orientation: AC50 means the concentration at which the activity in the assay is half-maximal.

Among all 16,000 compounds or so, about 2,600 (16%) were called active. Roughly 20% stayed inconclusive and do not appear here. Calls follow the shape of the dose curve; as a rule, active = well fitted curve in the direction sought with a large enough effect; inconclusive = small, poorly fitted or top-dose-only effect, or effect the other way; inactive = no such curve, though single readings can be large or run the other way. Only a sample is shown. Square brackets hold non-standard residues; d marks the D form. Peptide text beside a SMILES is read from it.
% is scaled to controls: 0 for no effect and ±100 for the full control effect.

Sequence of Cytochrome P450 2D6 (Homo sapiens) (P10635 whole entry, looked up): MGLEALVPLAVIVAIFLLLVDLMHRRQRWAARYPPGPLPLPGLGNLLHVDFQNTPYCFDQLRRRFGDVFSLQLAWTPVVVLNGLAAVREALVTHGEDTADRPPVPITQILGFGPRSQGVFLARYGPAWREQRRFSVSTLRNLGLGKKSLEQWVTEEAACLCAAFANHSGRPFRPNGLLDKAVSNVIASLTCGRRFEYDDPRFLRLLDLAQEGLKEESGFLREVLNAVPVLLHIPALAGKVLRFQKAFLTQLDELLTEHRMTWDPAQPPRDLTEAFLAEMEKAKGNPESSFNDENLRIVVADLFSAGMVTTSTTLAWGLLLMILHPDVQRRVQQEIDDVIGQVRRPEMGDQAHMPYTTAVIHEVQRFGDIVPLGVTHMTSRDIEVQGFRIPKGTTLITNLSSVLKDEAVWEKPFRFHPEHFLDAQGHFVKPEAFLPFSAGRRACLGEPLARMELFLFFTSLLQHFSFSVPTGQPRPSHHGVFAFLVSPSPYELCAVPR

The assay concerns the target Cytochrome P450 2D6 (Homo sapiens) (UniProt P10635). The assay is described as follows: Cytochrome panel assay with activity outcomes. Conditions: recombinant CYP, pro-luciferin dealkylation, luminescence, p450-cyp2d6; series mostly up to 57.1 µM.
Consider `CC(C)C(=O)Nc1ccc(C(=O)NNC(=O)C(c2ccccc2)c2ccccc2)cc1`, for which the AC50 result is “inactive”.

For the compound `O=C(CCCNS(=O)(=O)c1cccc2nsnc12)NCCc1ccccc1`, the AC50 is 14.1 µM (active).

For the compound `COc1ccc(N(C(=O)COc2ccccc2OC)S(=O)(=O)c2ccc(C)cc2)cc1`, the AC50 entry is “inactive”.

As for `Cc1cc(Nc2ccccc2)nc(N)n1`, the AC50 was 11.2 µM (active).

Take `CCCC[C@@H]1C[C@H]1C(NC(=O)c1ccc(-c2ccccc2)cc1)c1ccc(-c2ccccc2)cc1` (some centres not stated): the AC50 result is “inactive”.

For `COCCNC(=O)CCn1c(=O)oc2ccccc21`, the AC50 entry is “inactive”.

Take `Cn1cc(-c2nc3cnc(N4CCNCC4)nc3n(-c3ccccc3)c2=O)c2ccccc21`: the AC50 result is “inactive”.

In the case of `Cc1cccc(-n2c(=O)c3c(n4cnnc24)-c2ccccc2CC32CCCCC2)c1`, the AC50 entry is “inactive”.

Regarding `O=C(O)CNC(=O)c1ccccc1O`, the activity, negative = inhibition is 7.44% [at 11.4 µM] (inactive).

Turning to `O=[N+]([O-])c1ccc2c(c1)Cc1cc(N=Cc3ccc4c(c3)OCO4)ccc1-2`, the activity, negative = inhibition is -11.6% [at 11.4 µM] (inactive).

Consider `CC(C)[C@H](NC(=O)OC(C)(C)C)[C@@H](O)CC(=O)OC(C)(C)C`, for which the AC50 was 3.16 µM (active).

On to `COc1cc(C)ccc1OCCCOc1ccccc1Cl`, for which the AC50 result was “inactive”.

With `COc1ccc(Cl)cc1C(=O)Nn1cnc2ccccc2c1=O`, the AC50 entry is “inactive”.

For `COc1ccc(CC(=O)Nc2cccc(/C(C)=N/NC(=O)c3cccc([N+](=O)[O-])c3)c2)cc1`, the AC50 result was “inactive”.

`Cc1ccc(/S(C)=N/S(=O)(=O)c2ccc(C)cc2)cc1` (configuration not stated): the AC50 result is “inactive”.

Take `CCOC(=O)/C(C(N)=NCCCO)=C(/O)c1ccccc1`: the AC50 result is “inactive”.

Regarding `CC1(C)SC(=S)N(NC(=O)Nc2ccccc2)C1N(O)C(=O)Nc1ccccc1` (configuration not stated), the half-maximal activity concentration (AC50) was 25.1 µM (active).

Regarding `CCS(=O)(=O)NCCc1cc2ccc(C)cc2[nH]c1=O`, the AC50 entry is “inactive”.

Regarding `O=C(Nc1ccccc1)N1CC2(CCN(C(=O)c3ccco3)CC2)C1`, the AC50 entry was “inactive”.

Regarding `CC(=O)N1CCC2(CC1)CN(c1ccncc1)C2`, the AC50 entry was “inactive”.

On to `COc1ccc(N2CCN(CCNC(=O)C3CCN(S(=O)(=O)c4cccs4)CC3)CC2)cc1`, for which the AC50 result is “inactive”.

`CCOC(=O)N/N=C/c1ccc(F)cc1`: the AC50 result is “inactive”.

For the compound `Fc1ccc(CN(C2=NCCN2)c2c(Cl)cccc2Cl)cc1`, the AC50 was 1.26 µM (active).

Take `CNc1ncnc2c1ncn2[C@H]1C[C@@H](OP(=O)(O)O)[C@H](COP(=O)(O)O)O1`: the AC50 entry is “inactive”.

In the case of `CCOc1ccc(C2=Nn3c(nnc3-c3ccco3)SC2)cc1`, the AC50 result was “inactive”.

For the compound `O=C(Nc1cc(C(=O)Nc2ccc(S(=O)(=O)O)cc2S(=O)(=O)O)cc(C(=O)Nc2ccc(S(=O)(=O)O)cc2S(=O)(=O)O)c1)Nc1cc(C(=O)Nc2ccc(S(=O)(=O)O)cc2S(=O)(=O)O)cc(C(=O)Nc2ccc(S(=O)(=O)O)cc2S(=O)(=O)O)c1`, the AC50 result is “inactive”.

Take `O=c1cc(N2CCN(c3ccccc3)CC2)[nH]c(=O)n1C1CCCCC1`: the AC50 entry was “inactive”.

With `O=C(c1cc(C(F)(F)F)cc(C(F)(F)F)c1)N1CCC2(CC1)CCN(c1ccncc1)CC2`, the AC50 is 15.8 µM (active).

Turning to `O=C(CC1C(=O)NCCN1C(=S)Nc1ccccc1)Nc1ccc2c(c1)OCCO2` (configuration not stated), the AC50 entry is “inactive”.

Turning to `Cc1nc2cnc(N3CCN(C)CC3)nc2n(C)c1=O`, the AC50 entry was “inactive”.

Take `Cn1c(=O)c2c3c(sc2n2cnnc12)CCC3`: the AC50 result was “inactive”.

On to `O=C(Oc1cccc(Br)c1)c1cccnc1`, for which the AC50 result is “inactive”.

As to `C[C@@H](CSC(=N)N)C(N)=O`, the activity, negative = inhibition was 4.14% [at 11.4 µM] (inactive).

Regarding `Cc1ccc(N(CC(N)=O)C2SC(=O)N(Cc3cccc(C(=O)O)c3)C2=O)cc1` (configuration not stated), the AC50 result is “inactive”.

With `Cc1nc2cnc(Nc3ccccc3)nc2n(Cc2cccs2)c1=O`, the AC50 result is “inactive”.

For the compound `COc1ccc(C(=O)NN)cc1COc1ccc(Br)cc1`, the AC50 was 12.6 µM (active).

As to `COC(=O)c1c(NC(=O)c2ccco2)sc2c1CCC2`, the AC50 entry is “inactive”.

For `CS(=O)(=O)Nc1ccc(C(=O)N2CCN(c3ccccc3)CC2)cc1`, the AC50 entry is “inactive”.

`Cc1cc(C(=O)OCC(=O)NCCCN2CCCC2=O)c2ccccc2n1`: the AC50 result is “inactive”.

Regarding `N#C/C(=C\N1CCNC1=S)C(=O)c1ccc2ccccc2c1`, the activity, negative = inhibition is -0.81% [at 11.4 µM] (inactive).

As for `Cc1c(NC(=O)Nc2c(Cl)cccc2Cl)c(=O)n(-c2ccccc2)n1C`, the activity, negative = inhibition was -4.06% [at 11.4 µM] (inactive).

Consider `CC1CC(=O)c2cnc(N)nc2C1` (configuration not stated), for which the AC50 entry is “inactive”.

Regarding `C[C@]12C=CC(=O)C=C1CC[C@@H]1[C@H]3C[C@@H](O)[C@](O)(C(=O)CO)[C@@]3(C)C[C@H](O)[C@]12F`, the AC50 entry was “inactive”.

Take `CSCC[C@H](C=O)NC(=O)[C@H](CC(C)C)NC(=O)[C@H](CC(C)C)NC(C)=O` (Ac-Leu-Leu-[dM]-aldehyde): the AC50 entry was “inactive”.

For the compound `CC(=O)Nc1ccc(NC(=O)CSc2nnc(-c3ccccc3)n2Cc2ccc3c(c2)OCO3)cc1`, the AC50 is 12.6 µM (active).

Turning to `O=C1c2ccccc2C(=O)N1CCSC(=S)N1CCOCC1`, the AC50 result is “inactive”.

Consider `Cc1nc2c3cnn(-c4ccc(C)c(C)c4)c3ncn2n1`, for which the AC50 entry was “inactive”.

For the compound `O=C(Oc1ccccc1)N1CCC2(CC1)CCN(c1ccccc1)CC2`, the AC50 entry is “inactive”.

In the case of `CN(C)CCC=C1c2ccccc2C=Cc2ccccc21`, the AC50 was 6.31 µM (active).

Regarding `S=C1NC2=C(C(c3ccc(Br)cc3)N1)N1CCC2CC1` (configuration not stated), the AC50 result was “inactive”.

Turning to `O=C(CCCc1ccccc1)N1CCN(c2ccc([N+](=O)[O-])cc2)CC1`, the AC50 result is “inactive”.

As to `COc1ccc(C(=O)Nn2cnc3ccccc3c2=O)c(OC)c1`, the AC50 result was “inactive”.

For `CC(=O)Oc1cc(C(F)(F)F)ccc1C(=O)O`, the AC50 result was “inactive”.

As to `c1ccc(-c2nc(N3CCCCCC3)nc(-n3ccnc3)n2)cc1`, the AC50 was 14.1 µM (active).

On to `COc1cc(CC(=O)OC2CCOC2=O)cc(OC)c1OC` (configuration not stated), for which the AC50 result is “inactive”.

On to `CN(C)c1nc(C#N)nc(N2CCOCC2)n1`, for which the AC50 result is “inactive”.

With `CCc1ccc(NC(=O)CS(=O)CC(=O)NCCCc2ccccc2)cc1` (configuration not stated), the AC50 entry is “inactive”.

Regarding `Cc1cc(NC(=O)CCC(=O)N(CC2CCCO2)C(C(=O)NC2CCCC2)c2cccnc2)no1` (configuration not stated), the AC50 entry was “inactive”.

Regarding `Cc1ccc(C2(C)NC(=O)N(CC(=O)Nc3cc(C)on3)C2=O)cc1` (configuration not stated), the AC50 result was “inactive”.

Turning to `COc1ccc(Cn2nnnc2C(c2ccccc2Cl)N2CCC(C(N)=O)CC2)cc1` (configuration not stated), the AC50 entry was “inactive”.

As to `COc1cc(OC)c(C2N(c3cc(C)on3)C(=O)C3CCCN32)cc1OC` (configuration not stated), the AC50 entry was “inactive”.

Turning to `O=C(c1ccco1)N(CCC(c1ccccc1)c1ccco1)Cc1ccco1` (configuration not stated), the AC50 result was “inactive”.

For the compound `COC(=O)[C@H](N)Cc1ccc(Cl)cc1`, the AC50 result was “inactive”.

With `Cc1ccc(NC(=O)NNC(=O)Cn2nc(-c3ccccc3)c(-c3ccccc3)c(C#N)c2=O)cc1`, the AC50 entry was “inactive”.

Turning to `CCC(=O)N1CCc2cc(S(=O)(=O)NC(C(=O)NCc3ccc(F)cc3)C(C)C)ccc21` (configuration not stated), the AC50 entry is “inactive”.

As to `O=C(Nc1ccc(-n2nncc2-c2ccco2)cc1)c1ccc(F)cc1`, the AC50 is 1.12 µM (active).

As to `COc1ccc(-c2ccc(=N)n(CCCC(=O)O)n2)cc1`, the AC50 was 3.98 µM (active).

On to `CN(Cc1cccc2ccccc12)Cc1cccc2ccccc12`, for which the AC50 was 0.398 µM (active).

For the compound `CN(C)c1cc(=O)n2c(n1)SCCC2`, the AC50 entry was “inactive”.

For the compound `COc1ccc(/C=N/NC(=S)NC2CCS(=O)(=O)C2)cc1OC` (configuration not stated), the AC50 entry is “inactive”.

On to `N[C@H](C(=O)O)c1ccc(O)c(C(=O)O)c1`, for which the AC50 result was “inactive”.

As for `Brc1ccc(-c2csc(N3CCC(c4ccccc4)C3)n2)cc1` (configuration not stated), the AC50 result was “inactive”.

Consider `O=C(Cn1cccc1C(=O)c1ccccc1)NCc1cccs1`, for which the concentration at half-maximal activity (AC50) is 5.01 µM (active).

With `Oc1ccc(/C=N/NC(=S)NCc2ccco2)cc1`, the AC50 result was “inactive”.

For the compound `CN(Cc1ccco1)c1nc(-c2ccc3c(c2)OCO3)nc2ccccc12`, the AC50 was 10 µM (active).

For the compound `CO[C@@H]1COC(=O)[C@H]2CCCN2C(=O)[C@@H](C)COC(=O)[C@H](COCc2ccccc2)NC(=O)C/C=C\[C@H]1C`, the activity, negative = inhibition was 1.71% [at 11.4 µM] (inactive).

Consider `CCOC(=O)c1c(C)oc2c1cc(O)c1ccccc12`, for which the AC50 result is “inactive”.

On to `CN(C(=O)COc1cccc(Br)c1)C1CCS(=O)(=O)C1` (configuration not stated), for which the AC50 result is “inactive”.

In the case of `Cc1cccc(OCCSCc2nc3ccccc3[nH]2)c1`, the AC50 is 0.282 µM (active).

As to `CCCN1C2=NCCCN2c2ccccc21`, the half-maximal activity concentration (AC50) is 7.08 µM (active).

With `CCOc1ccc(/C(O)=C2/C(=O)C(=O)N(CCOCCO)C2c2cccnc2)cc1` (configuration not stated), the AC50 result was “inactive”.

Turning to `CCC(CC)C(=O)c1c[nH]c(C(=O)NCCc2ccccn2)c1`, the AC50 result was “inactive”.

`Cc1cccc(NC(=S)NC(=O)c2cccs2)n1`: the AC50 entry is “inactive”.

In the case of `C1CNCCOCCNCCN1`, the AC50 entry was “inactive”.

With `O=C(Nc1nc2ccccc2n1CCN1CCCCC1)C1CCCCC1`, the AC50 was 4.47 µM (active).

`Cc1cc2ccccc2c[n+]1CC(O)C[n+]1cc2ccccc2cc1C`: the AC50 was 0.0251 µM (active).

With `CC(C)Oc1ccc(C(=O)Nc2ccc(NC(=O)c3ccco3)c(Cl)c2)cc1`, the AC50 entry is “inactive”.

Consider `OC[C@@H](O)CN1CCN(c2ccccc2)CC1`, for which the activity, negative = inhibition is -10.7% [at 25.6 µM] (inactive).

On to `O=C(Cc1ccccc1)NC1CCN(S(=O)(=O)c2ccc(C(=O)O)cc2)CC1`, for which the AC50 entry is “inactive”.

As to `CC(=O)N(CC(O)CN(C(C)=O)c1c(I)c(C(=O)NC[C@@H](O)CO)c(I)c(C(=O)NC[C@@H](O)CO)c1I)c1c(I)c(C(=O)NC[C@@H](O)CO)c(I)c(C(=O)NC[C@@H](O)CO)c1I`, the AC50 entry was “inactive”.

Take `COc1ccc([C@@H](Nc2ccccn2)c2cc(C(C)(C)C)cc(C(C)(C)C)c2O)cc1`: the activity, negative = inhibition was -16.7% [at 11.4 µM] (inactive).

With `O=C(CN1CCN(S(=O)(=O)c2ccccc2)CC1)NC(=O)NCc1ccccc1`, the AC50 result was “inactive”.

In the case of `C=CCn1c(-c2cccn(Cc3ccccc3)c2=O)n[nH]c1=S`, the AC50 entry is “inactive”.

As for `CCOC(=O)N1CCN(S(=O)(=O)c2ccc(C(=O)Nc3ccc(F)cc3F)cc2)CC1`, the AC50 result was “inactive”.

In the case of `Cc1cccn2c(/C=N/OCc3ccc(F)cc3)c(-c3ccc(Cl)cc3)nc12`, the AC50 result is “inactive”.

In the case of `COC(=O)c1[nH]c2cc(OC)ccc2c1NC(=O)CCN1CCSCC1`, the AC50 result is “inactive”.

For `N[C@@H](CC1=CS(=O)(=O)c2ccc(Cl)cc21)C(=O)O`, the activity, negative = inhibition was -13.3% [at 11.4 µM] (inactive).

Take `Cc1cccc(N(C)C(=S)Oc2ccc3ccccc3c2)c1`: the activity, negative = inhibition is -2.27% [at 25.6 µM] (inactive).

Take `CC(=O)Nc1ccc(N2C(=O)CSC2c2c(F)cccc2Cl)cc1` (configuration not stated): the AC50 result is “inactive”.

Take `COc1ccc(CC(=O)N2CCN(c3ccc(C4=NNC(=O)CC4C)cc3)CC2)cc1` (configuration not stated): the AC50 entry was “inactive”.

As for `Cc1c2c(nc3ccccc13)-c1cccc(=O)n1C2`, the AC50 result is “inactive”.

With `CC(=O)NCCNc1ncnc2ccc(-c3ccccc3C)cc12`, the AC50 is 20 µM (active).
